Test results as given in PubChem BioAssay (NCATS).
Where “and” joins values, the source holds several entries; their conditions need not be identical. Equal values may be shown once. Records with an inconclusive call do not appear. Unmarked numbers belong to inactive results. Calls of active or inactive are those of the source. Calls come from the whole dose curve; as a rule, active = well fitted inhibition curve with a large enough effect; inconclusive = small, poorly fitted or top-dose-only effect; inactive = flat fitted curve, though single readings scatter.

system: KB-3-1; assay: Cytotoxic Profiling of Annotated Libraries Using Quantitative High-Throughput Screening (AID 1296008); details: Five cell lines viability, CellTiter-Glo ATP luminescence, 48-72 h; max response: active compounds read low; note: nearly all actives have a fitted effect of over 60% in size
Outline: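 Cytotoxicity was measured as CellTiter-Glo ATP luminescence, read after 10 min at room temperature. Compound treatment of the cells lasted 48 or 72 hr at 37 degrees Celsius in a qHTS format.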
% is set by controls: 0 for no effect and ±100 for the full control effect; potency is the fitted concentration of half-maximal effect.

SMILES | max response | Potency
c1ccc2c(CCC3CCNCC3)c[nH]c2c1 | -10.3% | –
CN(C)CCOc1ccccc1Cc1ccccc1 (tested in a mixture with another compound) | 0.128% | –
COc1ccc(C2NC(=S)N3C(c4ccc(OC)c(OC)c4)NC(=S)N23)cc1OC (stereo not given) | -2.1% | –
CC(CN(C)C)CN1c2ccccc2S(=O)(=O)c2ccccc21 (stereo not given) | 23.6% | –
CC(=O)N[C@@H](C=O)[C@H](O)[C@H](O)[C@@H](O)CO | 5.53% and 4.97% | –
O=C(OCCO)c1ccccc1O | -5.64% | –
N[C@@H](C(=O)N[C@H]1C(=O)N2C(C(=O)O)=C(Cl)CC[C@H]12)c1ccccc1 | -8.22% | –
CC(NC(=O)Cc1cc(F)cc(F)c1)C(=O)NC1C(=O)N(C)c2ccccc2-c2ccccc21 (stereo not given) | – | 16.4 µM (active)
CC(=O)S[C@@H]1CC2=CC(=O)CC[C@]2(C)[C@H]2CC[C@@]3(C)[C@@H](CC[C@@]34CCC(=O)O4)[C@H]12 | -24% | –
Nc1ncnc(Nc2ccc(Cl)cc2)n1 | -7.22% | –
Cc1ccccc1CNc1ncnc2c1ncn2[C@@H]1O[C@H](CO)[C@@H](O)[C@H]1O | -19% | –
C[C@H](/C=C/[C@H](C)C(C)(C)O)[C@H]1CC[C@H]2/C(=C/C=C3C[C@@H](O)C[C@H](O)C3)CCC[C@]12C | 23% | –
C=C1C(=O)O[C@H]2CC(=C)[C@H]3CC[C@@](C)(O)[C@@H]3CC12 (stereo not given in full) | -21.5% | –
CC[C@H]1OC(=O)[C@H](C)[C@@H](O[C@H]2C[C@@](C)(OC)[C@@H](O)[C@H](C)O2)[C@H](C)[C@@H](O[C@@H]2O[C@H](C)C[C@H](N(C)C)[C@H]2O)[C@](C)(O)C[C@@H](C)[C@@H]2N[C@@H](COCCOC)O[C@@H]([C@H]2C)[C@]1(C)O | -15.7% | –
O=C(Nc1ccc(/C=C/c2ccc(NC(=O)c3cc(S(=O)(=O)O)c4cccnc4c3O)cc2S(=O)(=O)O)c(S(=O)(=O)O)c1)c1cc(S(=O)(=O)O)c2cccnc2c1O | 0.4% | –
O=C(O)c1cc2ccccc2c(Cc2c(O)c(C(=O)O)cc3ccccc23)c1O | -8.98% | –
COC[C@H](c1ccc(C(F)(F)F)cc1)N1CCN(C2(C)CCN(C(=O)c3c(C)ncnc3C)CC2)C[C@H]1C | -20% | –
CCCCCC(O)/C=C/C=O (stereo not given) | -19% | –
CO[C@H]1C[C@H](O[C@H]2[C@H](C)O[C@@H](O[C@@H]3/C(C)=C/C[C@@H]4C[C@@H](C[C@]5(C=C[C@H](C)[C@@H](C6CCCCC6)O5)O4)OC(=O)[C@@H]4C=C(C)[C@@H](O)[C@H]5OC/C(=C\C=C\[C@@H]3C)[C@]54O)C[C@@H]2OC)O[C@@H](C)[C@@H]1O | – | 20.6 µM (active)
Cc1ccc(C2(O)CCN(CCCC(=O)c3ccc(F)cc3)CC2)cc1 | -11.9% | –
CCN1CCCC1CNC(=O)c1cc(S(=O)(=O)CC)ccc1OC (stereo not given) | -13.4% and -13.1% | –
CCCCCCCC(=O)CC[C@@H]1[C@@H](C/C=C\CCCC(=O)OC(C)C)[C@@H](O)C[C@H]1O | 7.18% | –
O=[N+]([O-])c1ccc(Oc2ccc(N=C=S)cc2)cc1 | -16.8% | –
CCOC(=O)COc1ccc2c(C)c(CCN(CC)CC)c(=O)oc2c1 | -7.36% | –
CC(C(=O)O)c1ccc(C2CCCCC2)c2ccccc12 (stereo not given) | -20.6% | –
CC(=O)O[C@H]1CC[C@@]2(C)C(=CC[C@@H]3[C@@H]2CC[C@]2(C)C(c4cccnc4)=CC[C@@H]32)C1 | 0.542% | –
COc1ccc(C(=O)Nc2ccccc2CCC2CCCCN2C)cc1 (stereo not given) | -11.1% | –
CC(C)c1cccc(C(C)C)c1NC(=O)Nc1ccc(Sc2ccc([N+](=O)[O-])cc2)cc1 | – | 10.3 µM (active)
OC(CN1CCCCC1)c1cc(-c2ccccc2)on1 (stereo not given) | -12.7% | –
CCCCCCCCCCCCCCCC(=O)OC[C@@H](COP(=O)([O-])OCC[N+](C)(C)C)OC(=O)CCCCCCCCCCCCCCC | 1.61% | –
